In all, about 5,000 compounds went through this assay and about 3,900 (78%) were called active. The set was probably picked from earlier hits. These entries were drawn from the full list. Values without a mark were called inactive. Cut-off read from the data, not from the text of the source: active = inhibition above about 22%; inactive = the rest.
assay: fluorescence retest of MPTP screen hits in isolated mitochondria, single concentration (AID 624504); details: membrane potential, Rhodamine 123 fluorescence, at 10 µM, stronger effect = higher value;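 note: 0% = DMSO vehicle and 100% = positive control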

| Structure (SMILES) | inhibition |
| --- | --- |
| S=C(Nc1cccc(Cl)c1)Nc1ccc2cn[nH]c2c1 | 92.7% (active) |
| COc1ccc(CC(=O)Nc2nc(-c3ccc(F)c(F)c3)cs2)cc1OC | 94.5% (active) |
| O=C(Nc1cccc(C(F)(F)F)c1)c1ccc(N2CCNCC2)c([N+](=O)[O-])c1 | -27% |
| Cc1cc(C)cc(OCC(=O)Nc2nc3ccc([N+](=O)[O-])cc3s2)c1 | 62.3% (active) |
| CCCCN(CCCC)CCC(O)c1cc2c(Cl)cc(Cl)cc2c2cc(C(F)(F)F)ccc12 (centres undefined) | -7.09% |
| Cc1ccc(F)cc1NC(=O)Cc1nn(C)c(=O)c2ccccc12 | 29.6% (active) |
| CSCCC(NC(=O)c1cc([N+](=O)[O-])cc([N+](=O)[O-])c1)c1nc2ccccc2[nH]1 (centres undefined) | 81.7% (active) |
| Cc1nnc(NC(=O)Nc2ccc(Cl)c(Cl)c2)s1 | 94% (active) |
| CS(=O)(=O)N(CC(=O)Nc1ccc(Cl)c(Cl)c1)C1CCCCC1 | 82.4% (active) |
| CN(c1cccc(NC(=O)Nc2ccc(Cl)cc2)c1)S(C)(=O)=O | 91.2% (active) |
| CC(C)c1ccc(NC(=S)NC2CC3C=CC2C3)cc1 (centres undefined) | 91% (active) |
| S=C(NCC1COc2ccccc2O1)Nc1ccc(Br)cc1 (centres undefined) | 93.1% (active) |
| Cn1nccc1C(=O)NC1CCCc2c1cnn2-c1ccccc1F (centres undefined) | 96.6% (active) |
| c1ccc2c(CSCc3nc4ccccc4[nH]3)cccc2c1 | 55.6% (active) |
| O=C(Nc1nnc(SCc2ccccc2Cl)s1)c1cccc([N+](=O)[O-])c1 | 79.5% (active) |
| c1ccc(-c2cc3c(NCC4COc5ccccc5O4)ncnc3s2)cc1 (centres undefined) | 70.6% (active) |
| COc1cc(NC(=O)Nc2ccc(C)cc2)cc([N+](=O)[O-])c1 | 95.5% (active) |
| O=[N+]([O-])c1cc(Cl)cc(/C=N/NC(=S)Nc2cc(S(=O)(=O)N3CCOCC3)ccc2Cl)c1O | 5.99% |
| Cc1nnc(SC(C(=O)Nc2cc(Cl)cc(Cl)c2)c2ccccc2)[nH]c1=O (centres undefined) | 86.5% (active) |
| COc1ccc(/C=C2/SC(=O)N(CCCCCC(=O)Nc3ccccc3C(=O)O)C2=S)cc1 | 46.1% (active) |
| FC(F)Oc1ccc(NC(=S)NCc2ccco2)cc1Cl | 97.6% (active) |
| NC[C@H](Cc1ccccc1)NCCc1cc(C(F)(F)F)cc(C(F)(F)F)c1 | -12% |
| O=[N+]([O-])c1cc(Br)c(O)c(/C=N/Nc2nc3ccccc3s2)c1 | 65.6% (active) |
| CCCC(C(=O)OCCN(CC)CC)(c1ccccc1)c1ccccc1 | 4.44% |
| S=C(NCCc1ccccc1)NCc1ccccc1Cl | 67.2% (active) |
| COc1cc(C(=O)Nc2oc(-c3ccccc3)c(-c3ccccc3)c2C#N)cc(OC)c1OC | 63% (active) |
| Cc1cccc(NC(=O)Nc2cccc(Oc3c(F)c(F)c(F)c(F)c3F)c2)c1 | 62.1% (active) |

| Structure (SMILES) | inhibition |
| --- | --- |
| O=C1CC(c2ccccc2)=NN1c1ccc([N+](=O)[O-])cc1 | 77.6% (active) |
| O=C(CCN1C(=O)/C(=C/c2cccs2)SC1=S)NNC(=O)c1cccc(O)c1 | 49% (active) |
| Cc1cc(C)cc(NC(=S)NCc2ccc(F)cc2)c1 | 57.4% (active) |
| CN(Cc1cccnc1)C(=O)c1cc(COc2ccc3ncccc3c2)on1 | 73% (active) |
| Cc1c(C(=O)OC(C)C)sc(NC(=O)c2cccnc2)c1C#N | 82.8% (active) |
| COc1ccc(NS(=O)(=O)c2cc(NC(=O)CC(=O)c3ccc([N+](=O)[O-])cc3)ccc2C)cc1 | 66.5% (active) |
| O=C1c2ccccc2C2=Nc3ccccc3SC(c3ccccc3F)C12 (centres undefined) | 59% (active) |
| COc1ccc(-n2c(C)cc(C(=O)CSc3nnc(-c4cccs4)o3)c2C)cc1 | 83% (active) |
| Cc1cc(OCCCC(=O)NCCN2C(=O)S/C(=C\c3cccnc3)C2=O)ccc1Cl | 68.6% (active) |
| Cc1nc2ccccc2cc1OCc1ccc(F)cc1 | 100% (active) |
| Cc1onc(-c2ccccc2)c1C(=O)NNC(=S)NC(=O)c1ccc(F)cc1 | 2.46% |
| O=c1c2ccccc2nc2n1C(CSCc1cccc(C(F)(F)F)c1)CS2 (centres undefined) | 80.9% (active) |
| CC(NC(=S)Nc1ccc(OC(F)F)cc1)c1ccc(F)cc1 (centres undefined) | 93.7% (active) |
| CCCCCC(O)c1cccc(OCc2ccc3ccccc3n2)c1 (centres undefined) | 76.1% (active) |
| Cc1nc2c(OCc3ccc(Cl)cc3Cl)cccn2c1N(C)CC1CC1 | 105% (active) |
| CCc1ccc(NC(=O)Nc2ccncc2)cc1 | 71.8% (active) |
| Cc1cc(C)cc(NS(=O)(=O)c2ccc(Oc3ncc(C(F)(F)F)cc3Cl)cc2)c1 | 93.4% (active) |
| Cc1[nH]n(-c2cccc(Cl)c2)c(=O)c1-c1ccc(Cl)cc1 | 98.6% (active) |
| Cn1nc(C(F)(F)F)c(C(=O)Nc2cccc(C(F)(F)F)c2)c1SCc1ccc(Cl)cc1 | 63.4% (active) |
| O=C(CC(O)(C(F)(F)F)C(F)(F)F)Nc1ccc(Cl)c(Cl)c1 | 84.9% (active) |
| C=CCSc1nsc(NC(=O)Nc2cccc(C(C)=O)c2)n1 | 84.6% (active) |
| CCCc1nc2c(c(=O)c3ccccc3n2C)c(=O)n1C1CCCCCC1 | 19.4% |
| COc1ccc(C(=O)NC2CCCc3c2cnn3-c2cccc(C)c2C)c(OC)n1 (centres undefined) | 84.1% (active) |
| O=c1c2ccccc2nc2n1C(CSCc1ccccc1)CS2 (centres undefined) | 26.1% (active) |
| CCCc1cc(=S)n2c([nH]c3ccccc32)c1C#N | 80.9% (active) |
| CSc1nccc(NC(=O)c2ccc(C(C)(C)C)cc2)n1 | 91.4% (active) |
| Cc1cc(C(=O)CSc2nc(N)cc(=O)[nH]2)c(C)n1-c1cccc(F)c1 | 59% (active) |

— PubChem BioAssay AID624504 (Sanford-Burnham Center for Chemical Genomics, 2012)
